The values below are quoted from earlier work in PubChem BioAssay AID977611.

The data set can be described thus: PubChem AID 977611. As to conditions: PDB protein-ligand complexes, literature Kd.

Molecules are shown by their SMILES. In all, about 3,900 compounds went through this assay and about 3,900 (100%) were called active. Cut-off not given; nearly all actives show Kd up to about 4200 µM. So high a share suggests a set chosen from earlier hits. The list shows a part of the results. Starred links: 1 amine or outer side, 2 acyl side, 3 side chain; linkers in the order of their positions; H or OH if unused. Positions of bridges follow the written chain, without caps; N, C: chain ends. Bridge positions count the residues as written; N and C are the ends. Non-standard residues stand in square brackets, D forms with d. Square brackets hold non-standard residues; d marks the D form. Residues, ends and D or L forms follow the SMILES beside them. Peptide text beside a SMILES is read from it. X1 = O=C([C@H](Cc1ccc(O[P+](O)(O)O)cc1)N[*:1])[*:2]; Orn(CH(NH2)2) = NC(N)NCCC[C@H](N)C(=O)O; Pro(4,5-dehydro) = O=C(O)[C@@H]1CC=CN1

On to `CC(C)C[C@H](NC(=O)[C@H](CC(C)C)NC(=O)[C@H](CCC(=O)O)NC(=O)[C@@H]1CC=CN1C(=O)[C@H](C)NC(=O)[C@@H]1CCCN1)C(=O)NCC(=O)O` (H-PA[Pro(4,5-dehydro)]ELLG-OH), for which the equilibrium dissociation constant (Kd) (protein: anti-hinge rabbit antibody 2095-2, PDB entry 4o4y) was 15.5 nM (active).
For `CC(C)C[C@H](NC(=O)[C@H](CC(N)=O)NC(=O)[C@H](Cc1ccccc1)NC(=O)[C@@H](N)CO)C(=O)N[C@@H](C)C(=O)N1CCC[C@H]1C(=O)N[C@@H](CC(C)C)C(=O)NCC(=O)N[C@@H](CCCNC(N)N)C(=O)N[C@@H](CCCNC(N)N)C(=O)N[C@@H](CCCNC(N)N)C(=O)N[C@H](C(=O)N[C@@H](CCC(N)=O)C(=O)N[C@@H](CO)C(=O)N[C@@H](CCC(N)=O)C(=O)O)C(C)C` (H-SFNLAPLG[Orn(CH(NH2)2)][Orn(CH(NH2)2)][Orn(CH(NH2)2)]VQSQ-OH), the dissociation constant (Kd) (protein: Telomeric repeat-binding factor 2(TRF2 TRFH domain), PDB entry 3bu8) is 120 nM (active).
For `CC[C@H](C)[C@H](NC(=O)[C@@H](NC(=O)[C@@H](N)CC(C)C)C(C)C)C(=O)N[C@@H](C)C(=O)NCC(=O)N[C@@H](CC(N)=O)C(=O)N1CCC[C@H]1C(=O)N[C@@H](C)C(=O)N[C@@H](Cc1ccc(O[P+](O)(O)O)cc1)C(=O)N[C@@H](CCCNC(N)N)C(=O)N[C@@H](CO)C(=O)O` (H-LVIAGNPA[X1][Orn(CH(NH2)2)]S-OH), the Kd (protein: PTB domain of insulin receptor substrate-1(IRS-1), PDB entry 1irs) is 6000 nM (active).
As to `O=C1O[C@H](CO)[C@@H](O[C@@H]2O[C@H](CO)[C@@H](O)[C@H](O)[C@@H]2O)[C@H](O)[C@@H]1O`, the Kd (protein: ABC transporter substrate-binding protein MnBP3, PDB entry 4pft) is 2.3 nM (active).
On to `OC[C@H]1O[C@H](O[C@H]2[C@H](O)[C@@H](O)[C@@H](O[C@H]3[C@H](O)[C@@H](O)[C@@H](O[C@H]4[C@H](O)[C@@H](O)[C@@H](O)O[C@@H]4CO)O[C@@H]3CO)O[C@@H]2CO)[C@H](O)[C@@H](O)[C@@H]1O`, for which the Kd (protein: Outer membrane protein SusF, PDB entry 4fe9) was 990000 nM (active).
Consider `C[C@H]1O[C@H](O[C@H]2[C@H](O)[C@@H](O)[C@@H](O[C@H]3[C@H](O)[C@@H](O)[C@@H](O)O[C@@H]3CO)O[C@@H]2CO)[C@H](O)[C@@H](O)[C@@H]1N[C@H]1CC(CO)[C@@H](O)[C@H](O)[C@H]1O` (stereo partly specified), for which, where the note is “protein: Carbohydrate ABC transporter substrate-binding protein, CUT1 family (TC 3.A.1.1.-) EUR_01830, PDB entry 4uac”, the Kd is 288 nM (active).
As to `C[C@@H]1O[C@@H](O)[C@H](O)[C@H](O)[C@H]1O[C@H]1O[C@H](CO)[C@@H](O)[C@H](O[C@H]2O[C@H](C)[C@@H](O)C[C@H]2O)[C@@H]1O[C@H]1O[C@H](CO)[C@H](O)[C@H](O[C@@H]2O[C@@H](C)[C@H](O[C@H]3O[C@H](CO)[C@@H](O)[C@H](O[C@H]4O[C@H](C)[C@@H](O)C[C@H]4O)[C@@H]3O[C@H]3O[C@H](CO)[C@H](O)[C@H](O)[C@H]3O)[C@@H](O)[C@H]2O)[C@H]1O`, the equilibrium dissociation constant (Kd) (protein: Bifunctional tail protein, PDB entry 3th0) is 75800 nM (active).
As for `OC[C@H]1O[C@H](O[C@H]2[C@@H](O)[C@@H](CO)O[C@@H](O[C@H]3[C@H](O)[C@@H](O)[C@H](O)O[C@@H]3CO)[C@@H]2O)[C@H](O)[C@@H](O)[C@H]1O`, the dissociation constant (Kd) (protein: PA-I GALACTOPHILIC LECTIN, PDB entry 2vxj) was 68000 nM (active).
With `O=P(O)(O)OC[C@H]1OC(O[C@@H]2O[C@H](CO)[C@@H](O)[C@H](O)[C@H]2O)[C@H](O)[C@@H](O)[C@@H]1O` (stereo partly specified), the Kd (protein: trehalose operon repressor, PDB entry 1BYK) is 10000 nM (active).
As to `OC[C@H]1CNC[C@@H](O[C@H]2O[C@H](CO)[C@@H](O)[C@H](O)[C@@H]2O)[C@@H]1O`, the Kd (protein: GLYCOSYL HYDROLASE FAMILY 71 BxGH99, PDB entry 4v27) was 217 nM (active).
As for `CC[C@H](C)[C@H](NC(C)=O)C(=O)N[C@@H](CO)C(=O)N[C@@H]1C(=O)N[C@@H](CCCN=C(N)N)C(=O)N[C@H]2CCCCNC(=O)CC[C@@H](C(=O)O)NC(=O)[C@@H]3CCC(=O)OC[C@H](NC(=O)[C@@H]4CCCN4C(=O)[C@H](Cc4ccc(O)cc4)NC2=O)C(=O)N[C@@H](CC(=O)O[C@@H]1C)C(=O)N[C@@H](Cc1c[nH]c2ccccc12)C(=O)N3` (Ac-ISTRKYPSDWEE-OH; ester 3-9, 8-11; lactam 5-12), the Kd (protein: Bovine Cationic trypsin, PDB entry 4ktu) is 685 nM (active).
Turning to `CC(C)C[C@H]1NC(=O)[C@@H](Cc2c[nH]c3ccccc23)NC(=O)[C@@H](CCC(N)=O)NC(=O)[C@@H](Cc2c[nH]c3ccccc23)NC(=O)[C@@H](CCC(=O)O)NC(=O)[C@H]2CCCN2C(=O)[C@@H](Cc2ccc(O)cc2)NC(=O)[C@@H](CC(=O)O)NC(=O)[C@H](NC(=O)[C@@H](C)NC(=O)CNC(=O)[C@H](N)CCCCN)CSSC[C@H](C(=O)N[C@H](C)C(=O)N[C@H](C)C(=O)O)NC1=O`, the Kd was 2.5 nM (active) (protein: gp41 N-peptide, PDB entry 2r5b) and 0.07 nM (active) (protein: gp41 N-peptide, PDB entry 2r5d).
Turning to `C[C@@H]1NC(=O)[C@@H]2CSSC[C@H](NC(=O)CN)C(=O)N[C@@H](CSSC[C@@H](C(N)=O)NC(=O)[C@H](CCCNC(N)N)NC(=O)[C@H](Cc3c[nH]c4ccccc34)NC1=O)C(=O)N[C@@H](CO)C(=O)N[C@@H](CC(=O)O)C(=O)N1CCC[C@H]1C(=O)N[C@@H](CCCNC(N)N)C(=O)N2`, the Kd (protein: A-AChBP, PDB entry 2byp) was 0.88 nM (active).
Turning to `CC(=O)N[C@@H](C)C(=O)N[C@@H](CC(C)C)C(=O)N[C@H]1CSSC[C@@H](C(=O)N[C@@H](CCC(N)=O)C(=O)N[C@@H](Cc2ccccc2)C(=O)N[C@H](C(=O)N[C@@H](CCC(=O)O)C(N)=O)C(C)C)NC(=O)[C@H](Cc2ccc(O)cc2)NC(=O)[C@H](Cc2c[nH]c3ccccc23)NC(=O)[C@H](CCCNC(N)N)NC(=O)[C@H](CC(=O)O)NC(=O)[C@H](C(C)C)NC(=O)[C@H](CCCNC(N)N)NC(=O)[C@@H]2CCCN2C(=O)[C@H](CC(=O)O)NC(=O)[C@H](CC(=O)O)NC1=O` (Ac-ALCDDP[Orn(CH(NH2)2)]VD[Orn(CH(NH2)2)]WYCQFVE-NH2; disulfide 3-13), the Kd (protein: des-gla factor viia (heavy chain), PDB entry 1dva) was 8.5 nM (active).
In the case of `CC(C)C[C@H](NC(=O)[C@@H]1CSSC[C@@H]2NC(=O)[C@H](CC(N)=O)NC(=O)[C@@H](N)CSSC[C@H](NC(=O)[C@H](CC(C)C)NC(=O)[C@H](Cc3ccccc3)NC(=O)[C@H]([C@@H](C)O)NC(=O)[C@H](CCC(=O)O)NC(=O)[C@@H]3CCCN3C(=O)[C@H](C)NC(=O)[C@H](CCCCN)NC2=O)C(=O)N[C@@H](Cc2ccc(O)cc2)C(=O)N[C@@H](Cc2c[nH]c3ccccc23)C(=O)N[C@@H](CCCNC(N)N)C(=O)N1)C(=O)N[C@@H](CCC(N)=O)C(=O)N[C@@H](Cc1c[nH]cn1)C(N)=O` (H-CNCKAPETFLCYW[Orn(CH(NH2)2)]CLQH-NH2; disulfide 1-11, 3-15), the Kd (protein: E3 ubiquitin-protein ligase Mdm2, PDB entry 3iux) was 25.1 nM (active).
Turning to `CC[C@H](C)[C@H](N)C(=O)N[C@H](C(=O)NCC(=O)NCC(=O)N[C@H]1CSSC[C@@H](C(=O)O)NC(=O)[C@H](CCC(=O)O)NC(=O)[C@H](CCC(=O)O)NC(=O)[C@H](CCCN=C(N)N)NC(=O)[C@H](CC(=O)O)NC(=O)[C@H](CCSC)NC(=O)[C@H](Cc2c[nH]c3ccccc23)NC(=O)[C@H](Cc2ccc(O)cc2)NC(=O)[C@@H]2CCCN2C1=O)[C@@H](C)CC` (H-IIGGCPYWMDREEC-OH; disulfide 5-14), under “protein: Hepatocyte growth factor HGF-Beta V495, PDB entry 4o3u”, the Kd is 400 nM (active).
As to `N#Cc1c(O)c2c(-c3ccc(-c4ccccc4O)cc3)c(Cl)sc2[nH]c1=O`, the dissociation constant (Kd) (protein: 5'-AMP-activated protein kinase catalytic subunit AMPK alpha1-belta1-gamma1, PDB entry 4qfr) is 7.4 nM (active).
For the compound `N#Cc1c(O)c2c(-c3ccc(Br)cc3)c(Br)sc2[nH]c1=O`, the Kd (protein: 5'-AMP-activated protein kinase catalytic subunit AMPK alpha1-belta1-gamma1, PDB entry 4qfs) is 900 nM (active).
`Cc1nc2c(=O)[nH]c(=O)[nH]c2n(C[C@H](O)[C@H](O)[C@H](O)CO)c1=O`: for the setting “protein: Major histocompatibility complex class I-related gene protein, PDB entry 4l4v”, the Kd was 1650 nM (active).
On to `CCNc1cc2c(cc1C)C(c1ccccc1C(=O)OCC)c1cc(C)c(NCC)cc1O2`, for which, where the note is “protein: Putative regulatory protein, PDB entry 3vvz”, the Kd is 26400 nM (active).
Consider `C[C@@H](O)CN1CC2=C(C1)c1ccccc1Nc1ccccc12`, for which the Kd (protein: Renin, PDB entry 4gj9) was 500000 nM (active).
As for `CC[C@H](C)[C@H](NC(=O)CNC(=O)[C@H](CCC(N)=O)NC(=O)[C@@H](NC(=O)[C@H](CC(N)=O)NC(=O)[C@@H](N)CC(=O)O)[C@@H](C)CC)C(=O)N[C@H](C(=O)N[C@@H](CCCCN)C(=O)N1CCC[C@H]1C(=O)N[C@@H](C)C(=O)N[C@H](C(=O)N[C@@H](CCCNC(N)N)C(=O)N[C@@H](CCCNC(N)N)C(=O)N[C@@H](CC(C)C)C(=O)N[C@@H](C)C(=O)N[C@@H](CCCNC(N)N)C(=O)N[C@@H](CCCNC(N)N)C(=O)NCC(=O)O)[C@@H](C)CC)[C@@H](C)O` (H-DNIQGITKPAI[Orn(CH(NH2)2)][Orn(CH(NH2)2)]LA[Orn(CH(NH2)2)][Orn(CH(NH2)2)]G-OH), the Kd (protein: Histone-binding protein RBBP7, PDB entry 3cfv) is 900 nM (active).
Turning to `CC[C@H](C)[C@H](NC(=O)CNC(=O)[C@@H](N)CCC(N)=O)C(=O)N[C@H](C(=O)N[C@@H](CCCCN)C(=O)N1CCC[C@H]1C(=O)N[C@@H](C)C(=O)N[C@H](C(=O)N[C@@H](CCCNC(N)N)C(=O)N[C@@H](CCCNC(N)N)C(=O)N[C@@H](CC(C)C)C(=O)N[C@@H](C)C(=O)N[C@@H](CCCNC(N)N)C(=O)N[C@@H](CCCNC(N)N)C(=O)NCC(=O)O)[C@@H](C)CC)[C@@H](C)O` (H-QGITKPAI[Orn(CH(NH2)2)][Orn(CH(NH2)2)]LA[Orn(CH(NH2)2)][Orn(CH(NH2)2)]G-OH), the Kd (protein: Histone-binding protein RBBP7, PDB entry 3cfs) is 1100 nM (active).
With `O[C@@H]1[C@H](O)CO[C@](O)(CO[P+](O)(O)O)[C@H]1O`, the Kd (protein: GLUCOKINASE REGULATORY PROTEIN, PDB entry 4bb9) was 1000 nM (active).
`O=C(NCCC1C=CCCC1)Nc1ccc2nnsc2c1` (stereo unspecified): the dissociation constant (Kd) (protein: Protein arginine N-methyltransferase 3, PDB entry 3smq) was 9500 nM (active).
Regarding `OC[C@H]1O[C@@H](Oc2ccc([C@@H](c3ccc(O)c(Cl)c3)c3ccccc3S(O)(O)O)cc2Cl)[C@H](O)[C@@H](O)[C@H]1O`, the equilibrium dissociation constant (Kd) (protein: PA-I galactophilic lectin, PDB entry 4lk6) is 6300 nM (active).
Take `C/C(=C/C=C/C(C)=C/C(=O)O)Cc1cccc2ccc(C)cc12`: under “protein: Retinoic acid receptor RXR-alpha, PDB entry 4poj”, the Kd is 8 nM (active).
With `NCc1ccc2occc2c1`, the Kd (protein: CATIONIC TRYPSIN, PDB entry 4ab9) was 466000 nM (active).
On to `NC1C=CN([C@@H]2O[C@H](CNC(=O)c3c[nH]c4scc[n+]34)[C@@H](O)[C@H]2O)C(=O)N1` (stereo partly specified), for which the Kd (protein: 2-C-methyl-D-erythritol 2,4-cyclodiphosphate synthase, PDB entry 3q8h) was 70000 nM (active).
On to `NC1C=CN([C@@H]2O[C@H](CO)[C@@H](O)[C@H]2O)C(=O)N1` (stereo partly specified), for which, under “protein: Peptidyl-tRNA hydrolase, PDB entry 4jwk”, the Kd was 4.79 nM (active).
